NS3h inh CB: blocks HCV NS3 helicase binding to DNA | NS3h Cy5-dT15 DNA binding, fluorescence polarization | inhibition, % at 100 µM | 1.6% of 16,000 active;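 active = inhibition above the average over every tested compound plus 3 SD, cut at about 40% in these data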
Cy5 interf NS3h: Cy5 fluorescence interference, HCV helicase counter-screen. Cy5-dT15 DNA with NS3h; actives lie on both sides; signal over control mean, under 1 quenches. fluorescence interference ratio at 100 µM. AID 720488. 6% of 16,000 active;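 active = compound fluorescence over control fluorescence at most 0.8, a quencher, or at least a set upper limit, an enhancer; inactive = ratio between 0.8 and the set upper limit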
Active calls of the source: *. Compounds with a hit are over-represented: about 6.9% of the library has one in this group of screens.

SMILES	NS3h inh CB	Cy5 interf NS3h
CC(=O)Nc1ccc2oc(-c3cccc(Cl)c3)nc2c1	-20	1.2*
Cc1[nH]nc2c1C(c1cc(Br)cs1)C(C#N)=C(N)O2 (stereo not given)	4	1.2*
O=C1/C(=C\c2ccc(I)cc2)SC(=S)N1c1cccc(Cl)c1	8	1.1
Cc1ccc(-n2nc3ccc(NC(=O)c4ccco4)cc3n2)cc1	14	0.68*
COC(=O)c1c(C)oc2cc(Br)c(OC(=O)c3cccc([N+](=O)[O-])c3)cc12	4	0.92
CCOc1ccc(C(=O)Nc2cc(-c3nc4ccccc4o3)ccc2C)cc1[N+](=O)[O-]	2	0.94
O=C(Oc1cccc2ccccc12)c1ccc(Cl)cc1Cl	6	0.64*
CC(C)C(=O)Nc1ccc(C(=O)Nc2ccccc2C(=O)O)cc1	-12	1.1
CCN(C(=O)c1ccccc1Cl)c1ccccc1	7	0.67*
Cc1ccc(/C(N)=N\OC(=O)c2ccc([N+](=O)[O-])cc2)cc1	31	0.87
CCOC(=O)Cc1csc(NC(=O)COc2ccc(-c3ccccc3)cc2)n1	13	0.78*
O=C(NCC1CCCO1)c1nc2nc(-c3ccccc3)cc(C(F)(F)F)n2n1 (stereo not given)	-2	0.92
Cc1ccc(C(O)=C2C(=O)C(=O)N(CCCC(=O)O)C2c2ccc(Br)cc2)cc1 (stereo not given)	9	1.2*
COc1ccc2c(=O)c(Oc3ccccc3Br)coc2c1	-4	0.94
COc1ccc(-c2nc(-c3ccccc3)c(-c3ccccc3)[nH]2)cc1[N+](=O)[O-]	19	0.91
O=C(/C=C/c1ccccc1Cl)Nc1ccccc1[N+](=O)[O-]	41*	1.1
O=C1c2ccc(-c3nc4ccccc4c(=O)o3)cc2C(=O)N1c1c[nH]c(=O)[nH]c1=O	41*	1
COc1ccccc1OCC(=O)Nc1ccc(S(N)(=O)=O)cc1	2	1
NC(=O)c1ccc(NC(=O)CCC(=O)O)cc1	1	1.1
N#CCCn1cc(/C=C2\N=C(c3ccccc3)OC2=O)c(-c2ccc(Br)cc2)n1	1	1
CC1=NN(C(=O)c2ccccc2)C(C)(O)C1(C)C (stereo not given)	-2	1.1
O=C1CCCC2=C1C(c1ccc(Cl)cc1Cl)Nc1ccc(C(=O)c3ccccc3)cc1N2 (stereo not given)	-16	1
Cc1ccsc1C=Nc1cccc([N+](=O)[O-])c1	6	1.1
CCOc1ccc(/C=C2\C(=O)NC(=O)N(c3ccc(C)cc3)C2=O)cc1Cl	41*	0.94
C/C(=N/NC(=O)CCc1ccccc1)c1cccc(N)c1	3	1
SMILES	NS3h inh CB	Cy5 interf NS3h
CC(C)(C)c1ccc(C(CC(=O)c2ccc(Br)cc2)S(=O)(=O)c2ccccc2)cc1 (stereo not given)	18	0.54*
Cc1ccc(CC2C(=O)N(c3ccc(Cl)c(Cl)c3)C(=O)C2C)cc1 (stereo not given)	2	0.95
COc1ccccc1C=C1C(=O)c2ccccc2C1=O	26	0.99
O=C1NC(=S)N(c2ccccc2)C(=O)/C1=C/c1ccc(-c2cccc(Cl)c2Cl)o1	13	0.96
CCOc1ccccc1NC(=O)c1ccc(OC)cc1	8	1.3*
COc1cccc(C(=O)O/N=C(/N)c2ccccc2)c1	-10	0.99
CCC(=O)Nc1ccc(NC(=O)c2cccc(Cl)c2Cl)cc1	16	1
CCOc1ccc(/C=C2\C(=O)NC(=O)N(c3ccc(Cl)cc3)C2=O)cc1Cl	26	1
CSc1ccc(S(=O)(=O)N(CC(=O)Nc2ccc(Cl)cc2)c2ccc(C)cc2)cc1	12	0.91
CC(NC(=O)C(=O)NCC1CCCO1)c1ccccc1 (stereo not given)	-2	0.64*
COc1ccc2oc(=O)c(C(=O)Nn3cnnc3)cc2c1	7	0.96
O=C(C(=C(O)c1ccccc1)c1nc2ccccc2[nH]1)c1ccc([N+](=O)[O-])cc1	6	1.1
COc1cccc(/C=N\N2CCN(Cc3ccccc3Cl)CC2)c1	19	0.91
O=C(c1cccc(C#Cc2ccccc2)c1)N1CCN(C/C=C/c2ccccc2)CC1	17	0.97
Cc1ccc(C2CC(C(F)(F)F)n3ncc(C(=O)N4CCN(c5ccc(F)cc5)CC4)c3N2)cc1 (stereo not given)	3	0.63*
CC(=O)N1CCN=C1Nc1c(Cl)cccc1Cl	12	0.6*
COc1ccc2c(c1)OCC/C2=N\OC(=O)c1ccccc1SC	6	0.94
Cc1cc([N+](=O)[O-])ccc1NC(=O)/C=C/c1ccccc1Cl	5	1.1
Cc1csc(Nc2ccccc2)[n+]1CCO	4	1.2*
O=C(O)CSc1ccc(I)cc1C(=O)O	15	1.1
C/C(=N/O)C1(C)N(O)C(C)(C)C(c2ccc(Br)cc2)=[N+]1[O-] (stereo not given)	-4	0.97
Cc1ccc(-c2nc3ccccc3o2)cc1NC(=S)NC(=O)c1ccco1	-10	1.1
NC(=O)CN(c1cccc([N+](=O)[O-])c1)S(=O)(=O)c1ccccc1	10	0.98
Cn1ccnc1SCC(=O)Nc1nc(-c2ccccc2)cs1	4	0.99
Cc1ccc(S(=O)(=O)NC(=NC(Cc2ccccc2)C(=O)O)c2ccccc2)cc1 (stereo not given)	20	0.74*
SMILES	NS3h inh CB	Cy5 interf NS3h
O=C(Nc1ccc2nn(-c3ccccc3)nc2c1)c1cccc(F)c1	-20	0.94
COc1cc(/C=C2\SC(=S)N(C)C2=O)ccc1OC(=O)c1cccc(C)c1	14	1
COc1ccc(N(CC(=O)NCC(C)C)S(C)(=O)=O)c(OC)c1	2	1.1
CCOC(=O)c1ccc(-c2ccc(/C=C3/C(=O)NC(=O)N(c4ccccc4)C3=O)o2)cc1	24	0.92
COc1ccccc1C=C1C(=O)NC(=S)N(c2ccccc2F)C1=O	8	0.99
O=C(c1cc(F)c(F)cc1Cl)N1CCN(c2ccc([N+](=O)[O-])c(N3CCCC3)c2)CC1	27	0.67*
Cc1cccc(-c2nc3cc(NC(=O)c4cccc(Cl)c4Cl)ccc3o2)c1	-1	0.97
COc1cccc(/C=c2/sc3nc4ccccc4n3c2=O)c1	6	1
O=C(NCCN1CCOCC1)C(=O)NCc1ccc(Cl)cc1	7	1.3*
CNCCOc1cc(C)nc(-c2ccccc2)n1	-7	1
CC(=O)N1CCN(c2ccc([N+](=O)[O-])cc2Cl)CC1C (stereo not given)	-9	0.94
COc1cc(/C=C2/C(=O)NN(c3ccc(Cl)cc3)C2=O)cc(Br)c1O	-1	0.77*
COc1cc(/C=C2/SC(=S)N(CC(=O)Nc3cccc(C(=O)O)c3)C2=O)cc(OC)c1OC	15	1
O=[N+]([O-])c1ccc(-c2noc(-c3ccccc3Br)n2)cc1	-9	0.76*
Cc1ccc(C(=O)NC(NC(=S)Nc2cc(C)ccc2C)C(Cl)(Cl)Cl)cc1 (stereo not given)	3	0.64*
CCOC(=O)COc1ccc(/C=C(/C#N)C(=O)Nc2ccccc2C)cc1	7	1
C=CCOc1ccc2c(C)c(CC)c(=O)oc2c1	-2	1
COc1ccc(N(CC(=O)Nc2ccccc2Cl)S(=O)(=O)c2ccc(C)cc2)c(OC)c1	-1	1.2*

Source: PubChem (Milwaukee Institute for Drug Discovery)
